Several values for one entry are separate records, joined by “and”; a condition that tells them apart may be missing. Equal values may be shown once. Records with an inconclusive call do not appear. More than one record can exist for a structure, and the calls need not agree. Activity calls are given as the source filed them. How the source made its calls, unless noted: active means hit-call score of the fitted dose curve at least 0.9, where 1 is the maximum; inactive means score below 0.9.
Experiments:
[1] = ATG_NF_kB_CIS: Attagene CIS-FACTORIAL HepG2 Assay for human Nuclear Factor Kappa B (NF-kB) (AID 2282991); details: HepG2 Attagene cis-factorial NF-kB reporter mRNA; actives raise or lower the signal
Procedure, shortened: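 Fluorescence of labelled RT-PCR products separated by capillary electrophoresis gives reporter mRNA levels from transfected HepG2 cells exposed 24 h; values are fitted in both directions relative to DMSO.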

[2] = ATG_NRF2_ARE_CIS: Attagene CIS-FACTORIAL HepG2 Assay for human Nuclear Factor Erythroid 2 Related Factor 2 (NFR2) response to Antioxidant Response Elements (ARE) (AID 2282992); details: HepG2 Attagene ARE/NRF2 reporter, transcription factor activity; actives raise or lower the signal
Procedure, shortened: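 Endogenous transcription factor activity in human liver HepG2 cells is tracked via a cis-element-driven reporter within a multiplexed set. mRNA induction is read by RT-PCR and capillary electrophoresis after 24 h, with DMSO as baseline.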

[3] = ATG_Oct_MLP_CIS: Attagene CIS-FACTORIAL HepG2 Assay for human Octamer-Binding Transcription Factor (Oct) (AID 2282993); details: HepG2 Attagene cis-factorial Oct reporter, mRNA; actives raise or lower the signal
Procedure, shortened: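 HepG2 cells transiently transfected with cis-promoter-driven multiplexed reporter transcription units, dosed for 24 h. Reporter mRNA quantified by RT-PCR, fluorescent labelling, HpaI digestion and capillary electrophoresis; bidirectional fits versus DMSO baseline.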

[4] = target: Cellular tumor antigen p53 (Homo sapiens) (UniProt P04637); experiment: ATG_p53_CIS: Attagene CIS-FACTORIAL HepG2 Assay for human p53 Transcription Factor (AID 2282994); details: HepG2 p53 cis-element reporter, Attagene mRNA; actives raise or lower the signal
Cellular tumor antigen p53 (Homo sapiens), sequence (P04637 whole entry, looked up, the tested form may be a part): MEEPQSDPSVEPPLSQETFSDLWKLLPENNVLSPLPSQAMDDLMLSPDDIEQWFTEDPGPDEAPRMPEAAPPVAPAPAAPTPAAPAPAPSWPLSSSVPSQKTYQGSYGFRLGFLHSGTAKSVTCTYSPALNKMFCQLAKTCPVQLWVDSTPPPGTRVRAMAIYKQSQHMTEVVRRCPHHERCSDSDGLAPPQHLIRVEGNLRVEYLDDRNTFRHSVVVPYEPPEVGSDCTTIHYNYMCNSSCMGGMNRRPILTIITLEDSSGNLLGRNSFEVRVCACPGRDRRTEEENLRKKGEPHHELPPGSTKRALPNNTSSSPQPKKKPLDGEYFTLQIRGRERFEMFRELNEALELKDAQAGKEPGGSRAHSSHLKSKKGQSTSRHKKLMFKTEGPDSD
Procedure, shortened: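 Steps: transfect HepG2 with multiplexed cis reporter constructs; dose chemicals 24 h; extract RNA, reverse-transcribe, PCR-amplify reporter sequences; FAM-label, HpaI-digest, resolve fragments by CE. Activity fitted both directions relative to DMSO.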

[5] = target: human Peroxisome Proliferator-activated Receptor delta (PPARd), PPARD (gene 5467) (UniProt Q03181); experiment: ATG_PPARd_TRANS: Attagene TRANS-FACTORIAL HepG2 Assay for human Peroxisome Proliferator-activated Receptor delta (PPARd) (AID 2283002; active means hit-call score of the fitted dose curve at least 0.9, where 1 is the maximum)
human Peroxisome Proliferator-activated Receptor delta (PPARd), PPARD (gene 5467), sequence (Q03181 whole entry, looked up, the tested form may be a part): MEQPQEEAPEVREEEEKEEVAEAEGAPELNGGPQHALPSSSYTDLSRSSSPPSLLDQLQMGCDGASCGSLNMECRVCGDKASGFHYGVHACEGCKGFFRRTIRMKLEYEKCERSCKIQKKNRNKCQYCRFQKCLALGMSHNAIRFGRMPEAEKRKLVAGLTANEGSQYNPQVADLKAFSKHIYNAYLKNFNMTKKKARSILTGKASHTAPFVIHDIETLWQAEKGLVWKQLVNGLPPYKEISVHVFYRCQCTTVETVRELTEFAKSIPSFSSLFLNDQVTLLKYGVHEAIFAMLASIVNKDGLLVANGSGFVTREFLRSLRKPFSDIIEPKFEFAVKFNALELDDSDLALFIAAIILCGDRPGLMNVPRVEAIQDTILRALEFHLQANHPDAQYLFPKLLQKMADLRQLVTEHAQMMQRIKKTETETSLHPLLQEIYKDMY
Procedure, shortened: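 Read-out is induced reporter mRNA, quantified by RT-PCR with fluorescent labelling and capillary electrophoresis after 24 h dosing. Cells are HepG2 transiently carrying multiple GAL4-UAS reporter units driven by exogenous NR-GAL4 chimeras; DMSO serves as baseline.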

[6] = BSK_3C_TissueFactor: BioMAP Diversity Plus: 3C Assay for Tissue Factor Biomarker Activity (AID 2282997); details: BioMAP 3C HUVEC, tissue factor biomarker readout; actives raise or lower the signal
Procedure, shortened: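 Cells used were primary human umbilical vein endothelial cells. They were dosed with chemical, and after 24 h Tissue Factor was quantified by ELISA. Curves were fitted bidirectionally with DMSO as baseline.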

[7] = BSK_3C_uPAR: BioMAP Diversity Plus: 3C Assay for Urokinase-type plasminogen activator receptor (uPAR) Biomarker Activity (AID 2282998); details: BioMAP 3C HUVEC, uPAR biomarker ELISA; actives raise or lower the signal
Procedure, shortened: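 Human umbilical vein endothelial primary cells were exposed to test chemical for 24 h. Cell-surface uPAR was then quantified by ELISA, and responses were fitted bidirectionally against DMSO as negative control and baseline.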

[8] = BSK_3C_VCAM1: BioMAP Diversity Plus: 3C Assay for Vascular cell adhesion molecule 1 (VCAM1) Biomarker Activity (AID 2282999); details: BioMAP 3C HUVEC, VCAM1 ELISA, cytokine-stimulated; actives raise or lower the signal
Procedure, shortened: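 Activity fitted in both directions relative to DMSO, with ELISA measurement of the surface marker on primary HUVEC (3C) at 24 h post-treatment; parallel SRB staining (0.1% SRB, TCA-fixed, 560 nm) flagged overt cytotoxicity.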

[9] = BSK_4H_Eotaxin3: BioMAP Diversity Plus: 4H Assay for Eotaxin 3 Biomarker Activity (AID 2283000); details: primary human endothelial cells (HUVEC); actives raise or lower the signal
Procedure, shortened: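 Endothelial primary cells (human umbilical vein) exposed to compound for 24 h. ELISA detection of Eotaxin-3.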

[10] = target: human Peroxisome Proliferator-activated Receptor alpha (PPARa), PPARA (gene 5465) (UniProt Q07869); experiment: ATG_PPARa_TRANS: Attagene TRANS-FACTORIAL HepG2 Assay for human Peroxisome Proliferator-activated Receptor alpha (PPARa) (AID 2283001; active means hit-call score of the fitted dose curve at least 0.9, where 1 is the maximum;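 on AC50: potency for gain of reporter signal over DMSO so agonist or activator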)
human Peroxisome Proliferator-activated Receptor alpha (PPARa), PPARA (gene 5465), sequence (Q07869 whole entry, looked up, the tested form may be a part): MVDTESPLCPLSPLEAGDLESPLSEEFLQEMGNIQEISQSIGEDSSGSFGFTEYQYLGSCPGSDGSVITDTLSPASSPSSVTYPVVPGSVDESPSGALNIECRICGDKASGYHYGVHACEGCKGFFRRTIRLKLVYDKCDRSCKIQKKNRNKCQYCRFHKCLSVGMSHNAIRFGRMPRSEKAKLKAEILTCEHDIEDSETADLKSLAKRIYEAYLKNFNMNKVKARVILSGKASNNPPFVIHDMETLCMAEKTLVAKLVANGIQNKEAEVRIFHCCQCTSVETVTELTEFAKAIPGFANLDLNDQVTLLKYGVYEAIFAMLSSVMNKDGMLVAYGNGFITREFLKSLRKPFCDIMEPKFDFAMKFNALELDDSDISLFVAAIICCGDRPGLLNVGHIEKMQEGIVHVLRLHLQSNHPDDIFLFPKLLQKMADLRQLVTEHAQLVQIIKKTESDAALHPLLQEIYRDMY
Procedure, shortened: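 Transfected HepG2 cells treated with test chemical for 24 h. RNA isolated, reverse-transcribed with oligo(dT), PCR-amplified, FAM-labelled and HpaI-digested. Fragments sized by capillary electrophoresis; gain-of-signal fit relative to DMSO.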

Measured: AC50

FC(F)(F)C(F)(F)C(F)(F)Br
inactive: [1] | [2] | [3] | [4]

CCCCCCCCCCCC[N+](C)(C)Cc1ccccc1
inactive: [1] | [2] | [3] | [5]
active: [2] 9.38 µM | [3] 13.5 µM

CCOC(=O)c1nc(C(Cl)(Cl)Cl)n(-c2ccc(Cl)cc2Cl)n1
active: [2] 26.8 µM
inactive: [1] | [3]

O=C1OC(=O)c2cc(-c3ccc4c(c3)C(=O)OC4=O)ccc21
inactive: [1] | [2] | [3] | [4]

O=C(CC(=O)C(F)(F)C(F)(F)C(F)(F)F)c1cccs1
inactive: [1] | [3] | [4] | [5]
active: [2] 12.9 µM and 20.2 µM | [3] 9.28 µM | [6] 29.2 µM and 35.5 µM | [7] 46.7 µM and 30 µM | [8] 45.3 µM and 48.7 µM | [9] 34.6 µM and 39.1 µM | [10] 13.3 µM and 14.1 µM

Oc1cc2ccccc2cc1O
active: [2] 100 µM | [10] 42.8 µM
not listed: [7]
inactive: all other assays above

C=CC(=C)CC/C=C(\C)CCC=C(C)C
active: [2] 19 µM
not listed: [10]
inactive: all other assays above

CCCCCCCCCCCCCCCCCC[N+](C)(C)Cc1ccccc1
active: [2] 12.6 µM | [3] 3.19 µM | [6] 1.17 µM | [8] 1.91 µM | [9] 2.84 µM
inactive: [1] | [4]

C=CC(=O)OCC(CO)(COCC(COC(=O)C=C)(COC(=O)C=C)COC(=O)C=C)COC(=O)C=C
active: [1] 817 nM | [3] 2.89 µM | [4] 2.86 µM
inactive: [2] | [10]

COc1cc(OC)nc(NC(=O)NS(=O)(=O)Nc2ccccc2C(=O)N(C)C)n1
not listed: [5] | [7] | [10]
inactive: all other assays above

C=CC(=O)OCCN(CC)CC
inactive: [1] | [10]
active: [2] 144 µM | [3] 48.9 µM | [4] 169 µM

COc1cc([N+](=O)[O-])ccc1N
inactive: [1] | [2] | [3] | [4] | [10]

COc1ccc(C#N)cc1
inactive: [1] | [2] | [3] | [4] | [10]

c1cc[nH]c1
inactive: [1] | [2] | [3] | [4] | [10]

C=CC(C)(CCC=C(C)C)OC(C)=O (stereo not given)
active: [6] 27.8 µM | [9] 34.2 µM
not listed: [5] | [7]
inactive: all other assays above

O=C1OC(=O)C(F)(F)C1(F)F
inactive: [1] | [2] | [3] | [4] | [10]

O=S(=O)(O)C(F)(F)C(F)(F)C(F)(F)C(F)(F)C(F)(F)C(F)(F)C(F)(F)C(F)(F)C(F)(F)C(F)(F)F
inactive: [3] | [4] | [6] | [8] | [9] | [5]
active: [1] 14.6 µM and 9.12 µM | [2] 47.3 µM and 25.4 µM | [9] 5.83 µM

OCC(F)(F)C(F)(F)C(F)(F)C(F)(F)C(F)(F)C(F)(F)C(F)(F)C(F)(F)C(F)(F)C(F)(F)C(F)(F)F
active: [2] 55.4 µM
not listed: [7] | [10]
inactive: all other assays above

CCCCCCCCCC=CCC1CC(=O)OC1=O (stereo not given)
active: [1] 54900 nM
inactive: [2] | [3] | [4] | [10]

O=C(F)C(F)(F)C(F)(F)C(F)(F)C(=O)F
inactive: [1] | [2] | [3] | [4] | [10]

CC1CNCC(C)O1 (stereo not given)
inactive: [1] | [2] | [3] | [4] | [10]

CCCCCCCCCCCC(=O)NCCCN(C)C
active: [3] 20.9 µM | [4] 20.2 µM
inactive: [1] | [2] | [10]

Cc1cccc2c1ccc1ccccc12
active: [6] 0.0495 µM
not listed: [7] | [10]
inactive: all other assays above

CCOC(=O)CN[C@@H](C(=O)N1CC[C@H]1C(=O)NCc1ccc(/C(N)=N/O)cc1)C1CCCCC1
not listed: [7]
inactive: all other assays above

C[C@]12CC[C@@H]3c4ccc(O)cc4CC[C@H]3[C@@H]1C[C@@H](O)[C@@H]2O
not listed: [10]
inactive: all other assays above

Brc1ccc(Oc2ccc(Br)cc2Br)cc1
inactive: [1] | [2] | [3] | [4] | [10]

O=C(O)C(=O)O
inactive: [1] | [2] | [3] | [4] | [10]

O=P(O)(O)CCC(F)(F)C(F)(F)C(F)(F)C(F)(F)C(F)(F)C(F)(F)C(F)(F)C(F)(F)F
active: [9] 41.5 µM and 28.8 µM
not listed: [7]
inactive: all other assays above

— PubChem BioAssay (EPA / NIEHS)
